Experimental data published in PubChem BioAssay (Tox21).
Inconclusive results are not listed. Entries that show only a call come without a potency. The source holds several records for some structures; these can differ, active in one and inactive in another. The source made the active and inactive calls. Unless noted, the call rests on the fitted dose curve; in most records, active means well fitted curve in the direction sought with a large enough effect in the repeat runs; inconclusive means weak or mixed curves; inactive means no such curve, though single readings can be large; an effect the other way counts as inactive or inconclusive.

What was measured:
[1] = Caspase-3/7 induction in HepG2 cells by small molecules, qHTS assay (AID 1346978); further: nearly all actives have a fitted effect of over 15% in size
Outline: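 Wild-type HepG2 cells, 2,000/well, settled 5 hr at 37 C and 5% CO2, then compound-treated for 17 hr; caspase-3/7 activity read by luminescent Caspase-Glo 3/7 after 30 min at room temperature.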

[2] = Caspase-3/7 induction in HepG2 cells by small molecules, qHTS cell viability counter screen (AID 1346981); further: series mostly up to about 92 µM; nearly all actives have a fitted effect of over 30% in size
Outline: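 Wild-type HepG2 cells (2,000/well) were allowed to settle for 5 hr at 37 C, 5% CO2, then dosed with compounds in DMSO by pin transfer. After 16 hr at 37 C, CellTiter-Fluor was added and fluorescence read 1 hr later.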

[3] = biological target: Nuclear receptor subfamily 1 group I member 2 (Homo sapiens) (UniProt O75469); experiment: Human pregnane X receptor (PXR) small molecule agonists, qHTS assay (AID 1346982); further: nearly all actives have a fitted effect of over 35% in size; further: potency means the concentration at half of the fitted maximal effect
Outline: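 PXR-Luc HepG2 cells (CYP3A4 promoter-driven luciferase) were seeded in medium with 5% charcoal-stripped FBS, left 5 hr at 37 C, then exposed to compounds in DMSO for 24 hr. Luminescence was read after ONE-Glo addition.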

[4] = biological target: Acetylcholinesterase (Homo sapiens) (UniProt P22303); experiment: Acetylcholinesterase (AChE) small molecule antagonists: colormetric cell-based qHTS assay (AID 1347395; calls by dose curve; further: nearly all actives have a fitted effect of over 30% in size)
Outline: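 AChE inhibition read colorimetrically via DTNB–thiocholine in SH-SY5Y cells. Compound 30 min, substrate 90 min, both 37 C.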

[5] = biological target: Acetylcholinesterase (Homo sapiens) (UniProt P22303); experiment: Acetylcholinesterase (AChE) small molecule antagonists: enzyme-based qHTS assay (AID 1347397; calls by dose curve; further: nearly all actives have a fitted effect of over 55% in size); details: Potency: AChE enzyme activity inhibition
Outline: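 Recombinant human AChE (50 mU/mL) preincubated with compound 30 min at room temperature; acetylthiocholine plus DTNB then added, and thiocholine formation read colorimetrically after 10 min at room temperature. DMSO served as vehicle control.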

[6] = Caspase-3/7 induction in CHO-K1 cells by small molecules, qHTS assay (AID 1346980); further: nearly all actives have a fitted effect of over 15% in size
Outline: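 Wild-type CHO-K1 cells exposed to compounds for 17hr at 37 C, 5% CO2. Caspase-3/7 activity then measured by Caspase-Glo 3/7 luminescence after 30min at room temperature.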

Chain of Acetylcholinesterase (Homo sapiens) (P22303 whole entry, looked up): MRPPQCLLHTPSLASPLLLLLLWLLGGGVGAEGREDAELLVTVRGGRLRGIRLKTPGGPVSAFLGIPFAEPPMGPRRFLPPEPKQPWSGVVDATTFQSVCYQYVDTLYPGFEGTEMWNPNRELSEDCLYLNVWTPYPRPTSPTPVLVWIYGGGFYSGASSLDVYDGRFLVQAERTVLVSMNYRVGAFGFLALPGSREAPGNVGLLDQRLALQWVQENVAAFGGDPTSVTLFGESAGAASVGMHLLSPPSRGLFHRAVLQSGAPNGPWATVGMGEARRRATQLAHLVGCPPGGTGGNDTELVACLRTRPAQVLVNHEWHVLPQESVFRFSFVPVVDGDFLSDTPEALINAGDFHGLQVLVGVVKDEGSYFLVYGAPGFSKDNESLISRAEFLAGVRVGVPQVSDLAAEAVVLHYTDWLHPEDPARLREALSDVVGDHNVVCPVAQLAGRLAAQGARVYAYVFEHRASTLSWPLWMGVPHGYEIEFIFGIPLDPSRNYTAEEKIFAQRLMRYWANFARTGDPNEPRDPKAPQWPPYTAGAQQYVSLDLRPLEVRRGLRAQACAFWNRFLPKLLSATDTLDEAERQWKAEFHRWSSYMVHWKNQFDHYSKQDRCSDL
Chain of Nuclear receptor subfamily 1 group I member 2 (Homo sapiens) (O75469 whole entry, looked up): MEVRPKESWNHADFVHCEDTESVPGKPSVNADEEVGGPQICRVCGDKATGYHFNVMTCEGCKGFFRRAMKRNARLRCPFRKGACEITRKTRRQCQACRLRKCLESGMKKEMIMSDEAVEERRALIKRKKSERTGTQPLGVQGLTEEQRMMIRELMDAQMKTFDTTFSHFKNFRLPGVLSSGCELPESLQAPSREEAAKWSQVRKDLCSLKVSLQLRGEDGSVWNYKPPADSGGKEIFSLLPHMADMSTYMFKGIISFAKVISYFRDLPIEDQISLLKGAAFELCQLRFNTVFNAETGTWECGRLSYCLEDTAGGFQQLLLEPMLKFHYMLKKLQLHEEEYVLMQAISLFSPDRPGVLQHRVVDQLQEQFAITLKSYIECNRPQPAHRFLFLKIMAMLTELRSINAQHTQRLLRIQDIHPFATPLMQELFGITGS

SMILES	Potency [1]	Potency [2]	Potency [3]	Potency [4]	Potency [5]	Potency [6]
Clc1ccc(C(c2ccccc2Cl)C(Cl)(Cl)Cl)cc1 (centres undefined)	inactive	inactive	34.6 µM (active) and inactive	inactive	inactive	–
CC(C)(O)c1cnn2c(-c3ccc(F)c(-c4c(F)cccc4C#N)c3)cnc2n1	inactive	–	2.43 µM (active)	–	inactive	inactive
CN(C)CCc1c[nH]c2ccc(O)cc12	inactive	–	inactive	inactive	inactive	inactive
